Source: PubChem BioAssay
JMJD2A Tudor inh: inhibitors of human JMJD2A Tudor domain; 4.4% of 390,000 active; Potency, µM (doses to about 114 µM), inactives show at the top dose activity change, negative = inhibition, usual class: inhibitors; O75164; AID 504339; AlphaScreen JMJD2A-Tudor / H3K4me3 peptide binding; also: % is scaled to controls: 0 for no effect and ±100 for the full control effect; nearly all actives have a fitted effect of over 50% in size
L3MBTL1 inh: blocks human L3MBTL1; Q9Y468; 0.66% of 230,000 active; AlphaScreen L3MBTL1–H3K9me1 peptide binding; Potency, µM (top dose mostly 57.1 µM), without a hit: top-dose activity, negative = inhibition, usual class: inhibitors; AID 485360; also: % is scaled to controls: 0 for no effect and ±100 for the full control effect; nearly all actives have a fitted effect of over 60% in size
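L3MBTL1 50 nM + b-AHA-H3(1-15)K9me1 75 nM, 30 min RT; compound added, 30 min RT; streptavidin donor/Ni-chelate acceptor beads 10 ug/mL each final, 30 min RT dark; AlphaScreen read.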
Sfp PPTase inh: inhibitors of Bacillus subtilis Sfp phosphopantetheinyl transferase; Biochemical Sfp PPTase activity, qHTS; Potency, µM, for inactives: largest response in the series, negative = inhibition, most hits filed as inhibitors; 3.5% of 310,000 active;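 also: the enzyme is Sfp with the accession as filed and its product quenches rhodamine fluorescence; 0% = enzyme reaction without inhibitor and -100% = no enzyme wells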
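With Hepes-Na pH 7.6 buffer containing 10 mM MgCl2, Sfp (15 nM) modified BHQ-2-YbbR (12.5 uM) using rhodamine-CoA (5 uM). Two reads 30 minutes apart at 525/598 nm yielded each well's rate.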
BAZ2B inh: BAZ2B (human) inhibition; Q9UIF8; AlphaScreen BAZ2B-H3K14Ac peptide displacement; Potency, µM (series often up to 114 µM), for inactives: at the top dose activity change, negative = inhibition, hits mostly inhibitors; 4.4% of 360,000 active; AID 504333; also: % is scaled to controls: 0 for no effect and ±100 for the full control effect; nearly all actives have a fitted effect of over 60% in size
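AlphaScreen displacement: compounds (up to 110uM) incubated 30 min at room temperature with a preformed 50 nM BAZ2B/50 nM biotinylated H3K14Ac peptide complex in PBS pH 7.4 with Tween-20. Donor and acceptor beads at 10 ug/mL final added, 20 min light-protected before reading.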
G9a block: G9a (human) methyltransferase inhibition; 8.8% of 350,000 active; Potency, µM (doses to about 102 µM), inactives show at the highest dose activity, negative = inhibition, usual class: inhibitors; G9a H3K9 monomethylation, AlphaScreen, 2 h; also: % is scaled to controls: 0 for no effect and ±100 for the full control effect; nearly all actives have a fitted effect of over 75% in size
Target sequence (Q96KQ7 913-1193 limits assumed): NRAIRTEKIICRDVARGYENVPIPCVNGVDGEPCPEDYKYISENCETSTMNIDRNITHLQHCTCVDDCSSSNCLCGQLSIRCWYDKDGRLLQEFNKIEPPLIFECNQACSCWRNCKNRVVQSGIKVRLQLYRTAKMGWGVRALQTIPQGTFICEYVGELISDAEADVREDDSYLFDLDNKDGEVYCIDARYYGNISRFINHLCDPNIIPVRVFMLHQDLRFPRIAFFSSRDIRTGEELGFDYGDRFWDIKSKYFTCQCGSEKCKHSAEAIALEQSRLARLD
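Step 1: enzyme (final 20 nM) with compound, 15 min RT. Step 2: substrate peptide 500 nM and SAM 20 uM, 2 h RT. Step 3: anti-H3K9me1 antibody and AlphaScreen beads, 10 min, then plate read.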
HP1b binding inh: HP1-beta chromodomain-methylated histone interaction inhibition | P83916 | AlphaScreen HP1-beta / biotin-H3K9me3 peptide binding | Potency, µM (top dose mostly 114 µM), for inactives: at the top dose activity change, negative = inhibition, actives largely listed as inhibitors | 0.56% of 390,000 active; also: nearly all actives have a fitted effect of over 70% in size
Target sequence (P83916 whole entry, looked up): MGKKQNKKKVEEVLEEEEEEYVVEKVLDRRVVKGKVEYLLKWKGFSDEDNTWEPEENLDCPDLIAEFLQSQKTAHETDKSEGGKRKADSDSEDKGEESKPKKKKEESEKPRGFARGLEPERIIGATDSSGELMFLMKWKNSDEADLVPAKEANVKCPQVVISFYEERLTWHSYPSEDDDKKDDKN
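AlphaScreen: HP1-beta (50 nM) preformed 30 min with biotin-H3(1-18)K9me3 peptide (50 nM) in PBS pH 7.4, 0.01% Tween-20. Compound added for 30 min at RT, then streptavidin donor/nickel chelate acceptor beads (10 ug/mL) for 30 min.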
* marks the source's active call; other numbers are inactive results; ? = inconclusive; / = not tested or not shown; [ ] = dose if it differs, or a comment. Only some compounds are listed: those with a hit (about 12% of all), similar ones and a draw of the others. Calls follow the shape of the dose curve; as a rule, active = well fitted curve in the direction sought with a large enough effect; inconclusive = small, poorly fitted or top-dose-only effect, or another doubt; inactive = no such curve, though single readings can be large; an effect the other way counts as inactive or inconclusive. Potency is read from the fitted curve at half-maximal effect.

SMILES	JMJD2A Tudor inh	L3MBTL1 inh	Sfp PPTase inh	BAZ2B inh	G9a block	HP1b binding inh
Cn1nnc2c(NCc3ccc(Cl)cc3)ncnc21	-15%	/	/	1%	-5%[59 µM]	10%
COc1cc(NS(=O)(=O)c2ccc(Nc3nc(-c4ccccn4)cs3)cc2)nc(OC)n1	?	-12%	1%	?	-34%	3%
O=C(Nc1cccc(-c2nn3c(=O)cc(N4CCNCC4)nc3s2)c1)C1CCNCC1	-29%	/	/	/	/	/
COc1cc(OC)c(OC)cc1/C=C/c1nc2cc3ccccc3cc2c(=O)n1-c1ccccc1Br	?	/	/	-38%	?	12%
Cc1n[nH]c(=O)[nH]c1=O	/	/	5%	/	16%[21.5 µM]	/
c1ccc(CNC2=NCCCCC2)cc1	-4%	6%	8%	21%	23%	29%
COc1ccc(Cl)cc1NC(=O)Cn1nnc2sc(-c3ccccc3)cc2c1=O	-24%	/	/	-26%	1%[59 µM]	19%
COc1cccc(-c2nc(SCc3cc(=O)c4cc(Cl)ccc4[nH]3)n[nH]2)c1	-11%	/	/	4%	7%[59 µM]	31%[57 µM]
CCN(CC)c1ccc(NC(=S)Nc2ccc(F)cc2)cc1	35µM*	/	45µM*	22µM*	13µM*	25µM*
COc1ccc(-n2c(Cc3cccn3C)nnc2SCC(=O)Nc2ccc(C)cc2C)cc1	?	?	-19%	?	45µM*	-5%
C=CCOc1c(OC)cc(/C=N/Nc2cccc(C(=O)O)c2)c(Br)c1Br	56µM*	?	-4%	40µM*	10µM*	?
Cn1nnnc1SCCNC(=O)C1CCC(=O)N(CCc2cccc(F)c2)C1 (stereo not drawn)	11%	/	13%	4%	0.16µM*	29%
CCCCN(CC)C(=O)CSc1nc2n[nH]c(C)c2c(=N)n1-c1cccc(Cl)c1	-21%	/	/	5%	12%[59 µM]	42%
CN(C)c1cccc(C(=O)NCc2ccccc2Cl)c1	?	-21%	-5%	50µM*	-47%	-2%
NC(C(=O)O)[C@H](O)C(=O)O (stereo partly drawn)	/	/	56µM*	/	6%[59 µM]	/
COc1cc(Br)ccc1C1C(C(=O)Nc2ccc(C)cc2C)=C(C)Nc2nnnn21 (stereo not drawn)	-9%	/	/	-38%	-4%[59 µM]	27%
S=c1[nH]nc(-c2ccc(Cl)cc2Cl)n1-c1ccc2c(c1)OCCO2	79µM*	-2%	45µM*	-29%	2.5µM*	?
COc1ccc(S(=O)(=O)N(CC(=O)Nc2cccc(C(F)(F)F)c2)c2ccc(C)cc2)cc1	-14%	/	/	6%	5%[59 µM]	9%
COc1ccc(-c2cc(C(=O)N3CCCC3)c3ccccc3n2)cc1	-23%	/	-2%	2%	25%[59 µM]	7%
CCOc1ccc2nc(N=NC3=C(O)CC(C)(C)CC3=O)sc2c1	?	/	-16%	45µM*	?	?
CCn1c(SCC(=O)c2ccc(O)c(O)c2)nnc1-c1ccccc1	?	?	-18%	?	14µM*	10%
CC(=O)NC1C(=O)N(CCN2CCOCC2)c2ccc(Cl)cc21 (stereo not drawn)	13µM*	/	?	8.9µM*	32µM*	?
CC(C)c1ccc(NC(=O)COC(=O)c2c[nH]c(=O)[nH]c2=O)cc1	?	13%	0%	6%	16µM*	16%
CCC1(C(=O)OC)NC(c2ccco2)C2C(=O)N(c3ccc(F)cc3)C(=O)C21 (stereo not drawn)	-19%	-6%	-10%	-22%	45µM*	29%
CCOC(=O)c1c(CN2CCCCC2)n(C)c2cc(Br)c(O)c(CN(C)C)c12	-36%	-11%	-12%	-4%	35µM*	1%
C/C(CCN1CCCCc2nc(C)c(C)cc21)=N\OC[C@@H](O)[C@H]1O[C@@H]2OC(C)(C)O[C@@H]2[C@H]1O	/	-5%	13%	-18%	50µM*	/
